The supplement of paper PMC8975748
Where a name gives a salt, the structure may show the parent alone.

Each molecule was assayed on Saccharomyces cerevisiae BY4741 SeMeCo community (assay: z-score of subpopulation abundance vs DMSO median, subpopulation auxotrophic for LM; higher = larger share of this subpopulation than in DMSO controls). Details: 10 µM; 24 h; SM minimal medium; subpopulation (auxotrophy): LM.
Experimental: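 Fluorescent four-plasmid SeMeCo (self-establishing metabolically cooperating S. cerevisiae BY4741 community; plasmids pH-mRuby2, pL-mWasabi, pU-eCFP, pM-TagRFP657) was grown 24 h in minimal SM medium with each Selleck FDA-approved drug at 10 µM in 384-well plates. Cells were fixed and imaged by high-content confocal microscopy. For each auxotrophic subpopulation (and the prototroph), a z-score gives the deviation from the DMSO vehicle-control population median.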

SMILES | z-score of subpopulation abundance
OC(CCCN1CCCCC1)(c1ccccc1)c1ccccc1 [Diphenidol HCl] | -0.56
CCCCCCCCCCCCCCCCOP(=O)([O-])OCC[N+](C)(C)C [Miltefosine] | -4.09
N#Cc1ccc2[nH]cc(CCCCN3CCN(c4ccc5oc(C(N)=O)cc5c4)CC3)c2c1 [Vilazodone] | 0.35
Cc1cc(CC(C)CC(C)(C)C)n(O)c(=O)c1 (stereo not given) [Piroctone Olamine] | 6.65
COc1cc(C(C)=O)ccc1OCCCN1CCC(c2noc3cc(F)ccc23)CC1 [Iloperidone] | 0.71
COc1cc2c(cc1OC)C(=O)C(CC1CCN(Cc3ccccc3)CC1)C2 (stereo not given) [Donepezil] | 0.51
CCNC(=O)[C@@H]1CCCN1C(=O)[C@H](CCCNC(=N)N)NC(=O)[C@H](CC(C)C)NC(=O)[C@@H](CC(C)C)NC(=O)[C@H](Cc1ccc(O)cc1)NC(=O)[C@H](CO)NC(=O)[C@H](Cc1c[nH]c2ccccc12)NC(=O)[C@H](Cc1c[nH]cn1)NC(=O)[C@@H]1CCC(=O)N1 [Leuprolide Acetate] | 0.63
CCCCCCCCCCCC(=O)O [Lauric Acid] | -0.8
CC1=C(C(=O)O)N2C(=O)[C@@H](NC(=O)[C@H](N)c3ccc(O)cc3)[C@H]2SC1 [Cefadroxil hydrate] | -0.09
Cc1cccc(N(C)C(=S)Oc2ccc3ccccc3c2)c1 [Tolnaftate] | -0.04
CCCN1CCCC[C@H]1C(=O)Nc1c(C)cccc1C [Ropivacaine] | 0.11
NC1CCN(c2nc3c(cc2F)c(=O)c(C(=O)O)cn3-c2ccc(F)cc2F)C1 (stereo not given) [Tosufloxacin p-Toluenesulfonate Hydrate] | -0.53
Cc1c(OCC(F)(F)F)ccnc1C[S@@+]([O-])c1nc2ccccc2[nH]1 [Dexlansoprazole] | 1.28
CC1(C)S[C@@H]2[C@H](NC(=O)[C@H](NC(=O)N3CCN(S(C)(=O)=O)C3=O)c3ccccc3)C(=O)N2[C@H]1C(=O)O [Mezlocillin Sodium] | -0.38
C[C@@H]1O[C@@H]1P(=O)(O)O [Fosfomycin Disodium] | -0.25
OC(c1ccccc1)(c1ccccc1)C12CC[N+](CCOCc3ccccc3)(CC1)CC2 [Umeclidinium bromide] | -0.42
Nc1nc2c(ncn2COCCO)c(=O)[nH]1 [Aciclovir] | 0.9
CCCCCCCN(CC)CCCC(O)c1ccc(NS(C)(=O)=O)cc1 (stereo not given) [Ibutilide Fumarate] | -0.88
C[C@H]1c2cccc(O)c2C(O)=C2C(=O)[C@]3(O)C(O)=C(C(N)=O)C(=O)[C@@H](N(C)C)[C@@H]3[C@@H](O)[C@@H]21 [Doxycycline monohydrate] | 0
Cc1c(C)c2c(c(C)c1O)CCC(C)(CCCC(C)CCCC(C)CCCC(C)C)O2 (stereo not given) [Vitamin E] | -0.64

SMILES | z-score of subpopulation abundance
O=C(CCCN1CC=C(n2c(=O)[nH]c3ccccc32)CC1)c1ccc(F)cc1 [Droperidol] | 0.69
COc1ccnc(C[S+]([O-])c2nc3cc(OC(F)F)ccc3[nH]2)c1OC (stereo not given) [Pantoprazole] | 0.04
C[N+]1(C)[C@@H]2CC[C@H]1C[C@@H](OC(=O)C(O)c1ccccc1)C2 (stereo not given in full) [Homatropine Methylbromide] | -1
COc1cccc2c1C(=O)c1c(O)c3c(c(O)c1C2=O)C[C@@](O)(C(=O)CO)C[C@@H]3O[C@H]1C[C@H](N)[C@@H](O)[C@H](C)O1 [Epirubicin HCl] | -0.38
Cc1onc(-c2ccccc2)c1C(=O)N[C@@H]1C(=O)N2[C@@H]1SC(C)(C)[C@@H]2C(=O)O [Oxacillin sodium monohydrate] | 0.23
COc1cc2c(cc1OC)C(=O)C(CC1CCN(Cc3ccccc3)CC1)C2 (stereo not given) [Donepezil HCl] | -0.26
CC[C@@H]1/C=C(\C)C[C@H](C)C[C@H](OC)[C@H]2O[C@@](O)(C(=O)C(=O)N3CCCC[C@H]3C(=O)O[C@H](/C(C)=C/[C@@H]3CC[C@@H](O)[C@H](OC)C3)[C@H](C)[C@@H](O)CC1=O)[C@H](C)C[C@@H]2OC [Ascomycin (FK520)] | 1.39
CCCCCC(=O)O[C@]1(C(C)=O)CC[C@H]2[C@@H]3CCC4=CC(=O)CC[C@]4(C)[C@H]3CC[C@@]21C [Hydroxyprogesterone caproate] | 1.5
Nc1ccc(S(=O)(=O)c2ccc(N)cc2)cc1 [Dapson] | 0.51
Nc1nc(O)c2ncn(CCC(CO)CO)c2n1 [Penciclovir] | -0.19
CC[C@H]1OC(=O)[C@H](C)[C@@H](O[C@H]2C[C@@](C)(OC)[C@@H](O)[C@H](C)O2)[C@H](C)[C@@H](O[C@@H]2O[C@H](C)C[C@H](N(C)C)[C@H]2O)[C@](C)(O)C[C@@H](C)C(=O)[C@H](C)[C@H]2OC(=O)O[C@@]21C [Erythromycin Cyclocarbonate] | 0.55
CS(=O)(=O)c1ccc([C@@H](O)[C@@H](CO)NC(=O)C(Cl)Cl)cc1 [Thiamphenicol] | -0.48
Nc1nc(/C(=C/CC(=O)O)C(=O)N[C@@H]2C(=O)N3C(C(=O)O)=CCS[C@H]23)cs1 [Ceftibuten dihydrate] | 0.1
Cc1nc(=O)c2cc(CN(C)c3ccc(C(=O)N[C@@H](CCC(=O)O)C(=O)O)s3)ccc2[nH]1 [Raltitrexed] | -0.75
C[C@@H](CN1CC(=O)NC(=O)C1)N1CC(=O)NC(=O)C1 [Dexrazoxane HCl (ICRF-187, ADR-529)] | -1.65
CO[C@H]1C[C@@H]2CC[C@@H](C)[C@@](O)(O2)C(=O)C(=O)N2CCCC[C@H]2C(=O)O[C@H]([C@H](C)C[C@@H]2CC[C@@H](OCCO)[C@H](OC)C2)CC(=O)[C@H](C)/C=C(\C)[C@@H](O)[C@@H](OC)C(=O)[C@H](C)C[C@H](C)/C=C/C=C/C=C/1C [Everolimus (RAD001)] | 4.3
COC(=O)C1=C(C)NC(C)=C(C(=O)OC(C)(C)CN(C)CCC(c2ccccc2)c2ccccc2)C1c1cccc([N+](=O)[O-])c1 (stereo not given) [Lercanidipine hydrochloride] | 1.89
CC(c1cc2ccccc2s1)N(O)C(N)=O (stereo not given) [Zileuton] | 0.16
CCC[C@@H]1C[C@@H](C(=O)N[C@@H]([C@H]2O[C@H](SC)[C@H](OP(=O)(O)O)[C@@H](O)[C@H]2O)[C@H](C)Cl)N(C)C1 [Clindamycin Phosphate] | 0.11
COCC1=C(C(=O)OC(C)OC(=O)OC(C)C)N2C(=O)[C@@H](NC(=O)/C(=N\OC)c3csc(N)n3)[C@H]2SC1 (stereo not given in full) [Cefpodoxime proxetil] | 0.62
